Experiment [1] can be described thus: binders of probe aFSTL3 on microarray, primary screen, stem cell growth factor project, biochemical, small-molecule microarray, fluorescence 635/667 (AID 1064).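 Further: measures binding of the biotinylated anti-FSTL3 antibody to printed compounds.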 The conditions noted are these: higher = more signal.
Experiment [2] in a line: binders from COS7 lysate, DM2A8 probe, primary screen, torsin A project, cell lysate, small-molecule microarray, fluorescence 635/667 (AID 1065). The following applies: higher = more signal, COS7 lysate expressing mutant human TOR1A.
Experiment [3] can be described thus: binders of probe aFGF2 on microarray, primary screen, stem cell growth factor project, biochemical, small-molecule microarray, fluorescence 635/667 (AID 1067).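 Further: measures binding of biotinylated aFGF2 protein to printed compounds on slides; z-score merges feature fluorescence and signal-to-noise across triplicate slides.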 The conditions noted are these: higher = more signal.
Experiment [4] is described as follows: binders of probe aFGF10 on microarray, primary screen, stem cell growth factor project, biochemical, small-molecule microarray, fluorescence 635/667 (AID 1071).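 Further: score merges 667 nm spot intensity and signal to noise from triplicate slides.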 The following applies: higher = more signal.
The target of experiment [5] is Neurogenic locus notch homolog protein 2 (Homo sapiens) (UniProt Q04721). Kind of experiment: Notch2 binders on small-molecule microarrays, primary screen, biochemical, small-molecule microarray, 635 nm fluorescence, stem cell growth factors (AID 1073). The following applies: Notch2 binding, higher = more signal.
Neurogenic locus notch homolog protein 2 (Homo sapiens), sequence (Q04721 whole entry, looked up, canonical isoform): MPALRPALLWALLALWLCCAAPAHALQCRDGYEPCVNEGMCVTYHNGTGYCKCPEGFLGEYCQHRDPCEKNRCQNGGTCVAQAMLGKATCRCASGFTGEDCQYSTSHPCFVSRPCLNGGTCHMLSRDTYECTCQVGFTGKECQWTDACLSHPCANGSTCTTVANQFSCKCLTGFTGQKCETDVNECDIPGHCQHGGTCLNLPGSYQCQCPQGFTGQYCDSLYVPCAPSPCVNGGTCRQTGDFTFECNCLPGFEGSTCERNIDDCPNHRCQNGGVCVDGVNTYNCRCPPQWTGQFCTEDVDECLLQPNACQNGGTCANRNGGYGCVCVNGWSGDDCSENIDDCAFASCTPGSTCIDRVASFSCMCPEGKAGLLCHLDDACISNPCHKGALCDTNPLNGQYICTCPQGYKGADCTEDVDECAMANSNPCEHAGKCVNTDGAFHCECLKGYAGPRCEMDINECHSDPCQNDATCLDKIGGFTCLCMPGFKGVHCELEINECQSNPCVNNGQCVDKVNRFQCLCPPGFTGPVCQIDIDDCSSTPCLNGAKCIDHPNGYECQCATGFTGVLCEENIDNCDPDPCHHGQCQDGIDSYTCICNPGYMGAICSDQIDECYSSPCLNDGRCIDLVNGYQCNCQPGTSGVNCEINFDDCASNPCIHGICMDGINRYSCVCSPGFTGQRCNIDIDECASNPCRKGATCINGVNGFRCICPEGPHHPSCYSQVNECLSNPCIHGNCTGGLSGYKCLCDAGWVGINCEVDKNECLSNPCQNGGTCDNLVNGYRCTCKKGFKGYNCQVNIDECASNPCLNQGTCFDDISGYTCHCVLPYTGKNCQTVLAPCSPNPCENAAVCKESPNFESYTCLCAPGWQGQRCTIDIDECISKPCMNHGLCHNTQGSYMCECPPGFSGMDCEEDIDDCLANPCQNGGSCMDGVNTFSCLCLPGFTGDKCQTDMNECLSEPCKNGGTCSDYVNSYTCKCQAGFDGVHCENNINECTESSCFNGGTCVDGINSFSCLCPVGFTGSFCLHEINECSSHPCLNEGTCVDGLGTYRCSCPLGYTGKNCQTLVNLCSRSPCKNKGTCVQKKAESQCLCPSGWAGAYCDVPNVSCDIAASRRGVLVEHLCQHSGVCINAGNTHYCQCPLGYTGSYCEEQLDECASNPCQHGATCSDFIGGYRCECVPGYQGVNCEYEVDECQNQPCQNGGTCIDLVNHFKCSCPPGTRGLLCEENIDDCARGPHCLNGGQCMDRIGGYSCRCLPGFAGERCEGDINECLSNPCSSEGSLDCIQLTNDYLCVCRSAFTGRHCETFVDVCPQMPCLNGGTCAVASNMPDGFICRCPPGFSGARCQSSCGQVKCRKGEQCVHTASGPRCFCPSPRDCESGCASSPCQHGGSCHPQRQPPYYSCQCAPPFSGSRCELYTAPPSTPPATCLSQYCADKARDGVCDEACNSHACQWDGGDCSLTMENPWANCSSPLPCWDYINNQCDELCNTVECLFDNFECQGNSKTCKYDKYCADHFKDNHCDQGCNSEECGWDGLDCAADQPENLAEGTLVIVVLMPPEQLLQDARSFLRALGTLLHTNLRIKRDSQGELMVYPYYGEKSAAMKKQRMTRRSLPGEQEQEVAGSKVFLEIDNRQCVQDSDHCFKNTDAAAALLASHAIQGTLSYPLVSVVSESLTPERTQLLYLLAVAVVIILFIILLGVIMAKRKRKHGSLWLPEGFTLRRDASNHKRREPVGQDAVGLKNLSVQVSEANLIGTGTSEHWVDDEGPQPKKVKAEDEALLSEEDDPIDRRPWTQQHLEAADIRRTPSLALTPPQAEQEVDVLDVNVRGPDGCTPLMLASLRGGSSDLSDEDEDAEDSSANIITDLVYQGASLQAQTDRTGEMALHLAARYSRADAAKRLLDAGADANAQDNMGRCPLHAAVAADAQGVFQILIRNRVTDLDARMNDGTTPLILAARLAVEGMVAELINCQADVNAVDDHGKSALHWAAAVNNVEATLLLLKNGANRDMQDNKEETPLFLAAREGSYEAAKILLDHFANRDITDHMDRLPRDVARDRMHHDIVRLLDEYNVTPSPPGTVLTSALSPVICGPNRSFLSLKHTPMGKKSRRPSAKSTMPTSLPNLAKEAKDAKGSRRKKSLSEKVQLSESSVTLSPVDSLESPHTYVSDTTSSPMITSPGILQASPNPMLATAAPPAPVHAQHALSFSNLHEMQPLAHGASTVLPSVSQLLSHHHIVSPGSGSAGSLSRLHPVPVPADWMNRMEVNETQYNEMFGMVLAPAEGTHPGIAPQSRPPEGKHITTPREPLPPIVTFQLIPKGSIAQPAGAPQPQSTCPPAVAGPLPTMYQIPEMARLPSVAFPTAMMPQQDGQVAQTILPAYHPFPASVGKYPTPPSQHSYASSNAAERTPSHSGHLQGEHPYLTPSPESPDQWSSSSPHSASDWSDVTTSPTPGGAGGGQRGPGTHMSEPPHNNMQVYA
For experiment [6], the target named is Pro-neuregulin-1, membrane-bound isoform (Homo sapiens) (UniProt Q02297). Kind of experiment: NRG1 binders on small-molecule microarrays, primary screen, psychiatric disease protein project, biochemical, small-molecule microarray, fluorescence 635/667 (AID 1075).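 Further: score combines 667 nm spot fluorescence with signal to noise.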 The conditions noted are these: NRG1 binding, 635 nm fluorescence, higher = more signal.
Pro-neuregulin-1, membrane-bound isoform (Homo sapiens), sequence (Q02297 whole entry, looked up, the tested form may be a part, canonical isoform): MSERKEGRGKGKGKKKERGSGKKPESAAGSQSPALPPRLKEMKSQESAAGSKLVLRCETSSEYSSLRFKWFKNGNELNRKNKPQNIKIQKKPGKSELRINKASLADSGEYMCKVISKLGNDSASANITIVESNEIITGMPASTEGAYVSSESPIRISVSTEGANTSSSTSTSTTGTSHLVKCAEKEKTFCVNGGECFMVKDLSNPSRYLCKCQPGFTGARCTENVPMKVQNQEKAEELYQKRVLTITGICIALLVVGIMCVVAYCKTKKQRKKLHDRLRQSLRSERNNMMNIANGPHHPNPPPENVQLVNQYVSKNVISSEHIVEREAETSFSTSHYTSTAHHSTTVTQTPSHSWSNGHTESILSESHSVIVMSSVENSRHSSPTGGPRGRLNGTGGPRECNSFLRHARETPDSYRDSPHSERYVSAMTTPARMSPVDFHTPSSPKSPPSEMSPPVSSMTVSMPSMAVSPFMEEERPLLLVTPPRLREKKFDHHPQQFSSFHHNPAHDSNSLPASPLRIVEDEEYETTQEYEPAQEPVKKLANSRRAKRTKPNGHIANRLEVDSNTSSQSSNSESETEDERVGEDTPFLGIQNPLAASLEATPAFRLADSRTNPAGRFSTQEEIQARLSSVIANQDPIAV
Experiment [7] has as its system Neuregulin-1 EGF-like domain. The experiment is described as follows: binders of neuregulin-1 EGF-like domain, primary screen, biochemical, small-molecule microarray, 635 nm fluorescence (AID 1081).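 Further: binding of the protein to compounds printed on small-molecule microarray slides.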 The following applies: small-molecule microarray binding, higher = more signal.
Experiment [8] in a line: FRG1 promoter luciferase signal modulators, primary screen, FRG1 inhibition for FSHD, cell-based, C2C12 myotubes, firefly/Renilla luciferase, luminescence (AID 1084). The following applies: higher = more signal, called active from +8 up or from −8 down.
Experiment [9] can be described thus: binders of probe aFST on microarray, primary screen, stem cell growth factor project, biochemical, small-molecule microarray, fluorescence 635/667 (AID 1086).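 Further: score merges 667 nm fluorescence with signal-to-noise of each printed compound spot.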 The conditions noted are these: higher = more signal.
Experiment [10] in a line: binders of probe aHhip on microarray, primary screen, stem cell growth factor project, biochemical, small-molecule microarray, fluorescence 635/667 (AID 1087).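 Further: score merges spot fluorescence at 667nm with spot signal to noise ratio.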 The conditions noted are these: higher = more signal.
Experiment [11] has as its system PRMT1 (protein arginine N-methyltransferase 1). Kind of experiment: PRMT1 binders on small-molecule microarrays, primary screen, biochemical, small-molecule microarray, 635 nm fluorescence (AID 1088).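 Further: binding of Prmt1 protein to compounds spotted on small-molecule microarray slides.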 The conditions noted are these: small-molecule microarray binding, higher = more signal.
Experiment [12] is described as follows: yeast growth modulation, basal conditions, primary screen, YJM789 clinical isolate, OD600, 24 h (AID 1089).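 Further: growth of clinical yeast isolate S. cerevisiae YJM 789 seeded 1000 cells per well; test concentration not given here.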 The conditions noted are these: S. cerevisiae YJM789 growth, higher = more signal, called active from +8 up or from −8 down.
Experiment [13] is described as follows: fission yeast growth modulation, primary screen, strain 972, OD600, 24 h, no modulator (AID 1090).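 Further: basal condition with compound alone and no growth modifier present; test concentration not given here.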 The conditions noted are these: S. pombe 972 growth, higher = more signal, called active from +8 up or from −8 down.
Experiment [14] can be described thus: S. cerevisiae growth modulation with rapamycin, primary screen, strain BY4716, OD600, 96 h (AID 1091). Further: test concentration not given here. The following applies: higher = more signal, called active from +8 up or from −8 down.
Experiment [15] deals with Torsin-1A-interacting protein 2 (Homo sapiens) (UniProt Q8NFQ8). The experiment is described as follows: LULL1 binders on small-molecule microarray, primary screen, cell lysate, human LULL1 lysate, 635/667 nm fluorescence (AID 1092).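 Further: probe is lysate of COS7 cells overexpressing human LULL1; score merges per-feature 667 nm fluorescence with signal-to-noise.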 The conditions noted are these: hLULL1 lysate binding, 635 nm fluorescence, higher = more signal.
Torsin-1A-interacting protein 2 (Homo sapiens), sequence (Q8NFQ8 whole entry, looked up): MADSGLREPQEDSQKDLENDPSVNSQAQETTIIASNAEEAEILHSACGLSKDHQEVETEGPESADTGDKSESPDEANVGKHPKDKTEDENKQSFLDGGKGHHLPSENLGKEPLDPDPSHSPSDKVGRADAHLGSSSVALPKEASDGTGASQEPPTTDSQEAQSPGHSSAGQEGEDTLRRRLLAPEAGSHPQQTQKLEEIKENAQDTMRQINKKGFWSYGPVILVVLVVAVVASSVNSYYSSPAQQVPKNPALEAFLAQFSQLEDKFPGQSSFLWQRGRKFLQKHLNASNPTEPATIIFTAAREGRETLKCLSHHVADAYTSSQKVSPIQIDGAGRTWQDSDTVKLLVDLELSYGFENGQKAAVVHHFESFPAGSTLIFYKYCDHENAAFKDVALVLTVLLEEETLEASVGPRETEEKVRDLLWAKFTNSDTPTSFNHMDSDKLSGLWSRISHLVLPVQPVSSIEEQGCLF
The nature of experiment [16]: E. coli growth modulation, two-sided OD650, primary screen, E. coli filamentation project, strain DRC41, 24 h (AID 1093).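 Further: MC1000 strain lacking acrAB efflux and sulA so SOS filamentation is blocked; test concentration not given here.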 The conditions noted are these: OD650, 24 h, higher = more signal, called active from +8 up or from −8 down.
Experiment [17] is described as follows: small-molecule microarray binders of probe aLefty2, primary screen, biochemical, biotinylated probe, 635/667 nm fluorescence (AID 1094).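 Further: score merges spot fluorescence near 667 nm with spot signal-to-noise ratio.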 The following applies: higher = more signal.
For experiment [18], the system named is Noggin (protein binding on small-molecule microarray). The experiment is described as follows: Noggin binders on small-molecule microarray, primary screen, biochemical, 635/667 nm fluorescence (AID 1095).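 Further: score merges 667 nm feature fluorescence with signal to noise over triplicate slides.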 The following applies: 635 nm fluorescence, higher = more signal.
Experiment [19] has as its target Neurogenic locus notch homolog protein 3 (Homo sapiens) (UniProt Q9UM47). The experiment is described as follows: NOTCH3 binders on small-molecule microarray, primary screen, biochemical, 635/667 nm fluorescence (AID 1096). The following applies: NOTCH3 binding, 635 nm fluorescence, higher = more signal.
Experiment [20] in a line: small-molecule microarray binders of probe aEGFR, primary screen, biochemical, biotinylated probe, 635/667 nm fluorescence (AID 1097).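 Further: probe is a biotinylated anti-EGFR antibody binding compounds printed on slides; score combines fluorescence near 667 nm and signal to noise of each spot.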 The conditions noted are these: higher = more signal.

Calls of active or inactive are those of the source.

Nine compounds from PubChem BioAssay can be followed below.

With `CN(C)C(=O)[C@@]1(CCC(=O)OC(C)(C)C)COC(c2ccc(OCCCO)cc2)=N1`, the composite z-score in experiment [1] is 0.0486; in experiment [2], 0.0295; in experiment [3] it was -0.0598; in [4] it was 0.448; in [5] it was 0.675; in experiment [6], 1.8. Further, the composite z-score in experiment [7] is 1.41; in experiment [9] it was 0.267; in experiment [10] it was -0.189; in [11], 1.32; in experiment [15], 3.78; in experiment [17], 0.112. The composite z-score in [18] was 0.74; in experiment [19], 0.0673; in [20], -0.122. The z-score in experiment [8] is -0.977 (inactive); in [12], -0.321 (inactive); in [13], -0.369 (inactive); in experiment [14], -0.501 (inactive); in experiment [16] it was 0.771 (inactive).
In the case of `OCCCC1=CC(c2cccs2)N(Cc2cccc(OC(F)(F)F)c2)CC1` (stereo not given), the composite z-score in experiment [1] was -0.24; in experiment [2], -0.487; in experiment [3], -0.11; in experiment [4], -0.331; in [5] it was -0.763; in experiment [6], -0.222. Further, the composite z-score was 0.44 in [7]; -0.941 in experiment [9]; 0.0401 in experiment [10]; 0.532 in experiment [11]; 0.365 in experiment [15]; -0.0998 in [17]. Also, the results for the composite z-score in [18], in [19] and in [20] were 0.0008, -0.602 and -0.115, respectively. Also, the z-score in experiment [8] is 0.67 (inactive); in [12], -2.28 (inactive); in experiment [13] it was -14.6 (active); in [14], 1.15 (inactive); in experiment [16], -0.15 (inactive).
Regarding `CO[C@H]1O[C@H](CO)[C@@H](OC(=O)c2ccc(Br)cc2)[C@@H]2OC(=O)[C@H](Cc3cccc(Br)c3)C/C=C/C[C@@H](Cc3cccc(Br)c3)C(=O)O[C@@H]12`, the composite z-score was found to be 0.174 in [1]; 0.665 in experiment [2]; 0.0376 in [3]; 1.12 in experiment [4]; 1.43 in [5]; 1.43 in [6]. Moreover, the composite z-score in experiment [7] was 1.06; in experiment [9], 0.551; in [10], 0.319; in experiment [11], 1.47; in experiment [15], 1.08; in [17], 0.0717. For the same compound, the composite z-score in experiment [18] is 0.553; in experiment [19], 1.04; in experiment [20] it was 0.158. Moreover, the z-score in experiment [8] was 0.374 (inactive); in experiment [12] it was -0.73 (inactive); in [13], 0.16 (inactive); in experiment [14], -0.0347 (inactive); in experiment [16], -0.972 (inactive).
Regarding `C=CC[C@]1(C(=O)N2CCOCC2)N=C(c2ccc(OCCCO)cc2)O[C@H]1c1ccccc1CN=[N+]=[N-]`, the composite z-score was -0.0635 in experiment [1]; 1.3 in experiment [2]; 0.103 in [3]; 1.04 in experiment [4]; 1.54 in experiment [5]; 1.77 in experiment [6]. Further, the composite z-score in experiment [7] turned out to be 1.3; in experiment [9] it was 1.99; in experiment [10], 0.28; in experiment [11] it was 1.53; in experiment [15], 3.49; in [17] it was 0.0503. The composite z-score in experiment [18] was 1.57; in [19], 1.05; in experiment [20], -0.0111. Moreover, the z-score in experiment [8] was -1.34 (inactive); in experiment [12], -0.819 (inactive); in [13], -1.63 (inactive); in experiment [14] it was -0.119 (inactive); in [16], 0.191 (inactive).
As for `NC(=O)NCC#Cc1ccc2c(c1)[C@]1(C(=O)N2)[C@H](c2ccc(OCCO)cc2)N2[C@H](c3ccccc3)[C@H](c3ccccc3)OC(=O)[C@H]2[C@@H]1C(=O)N1CCN(c2ncccn2)CC1`, the composite z-score is -0.584 in [1]; 0.936 in experiment [2]; -0.0767 in experiment [3]; 0.766 in experiment [4]; 0.0776 in experiment [5]; 0.29 in experiment [6]. Further, the composite z-score in experiment [7] is -0.178; in experiment [9], -0.194; in experiment [10], -0.0564; in [11], 1.34; in experiment [15], 1.6; in experiment [17], -0.0933. Also, the composite z-score in [18] was 1.63; in experiment [19] it was 0.772; in [20], -0.15. The z-score is 0.565 (inactive) in experiment [8]; 1.77 (inactive) in [12]; 0.494 (inactive) in experiment [13]; 4.43 (inactive) in experiment [14]; 1.31 (inactive) in experiment [16].
Turning to `CCCCC(CC)C(O)C1C=CC2C(=O)NC(=O)C2N1Nc1ccccn1` (stereo not given), the composite z-score in [1] is -0.252; in experiment [2], -0.14; in experiment [3], -0.0005; in [4] it was 0.207; in experiment [5] it was 1.41; in experiment [6] it was 1.38. For the same compound, the composite z-score was 0.879 in experiment [7]; 0.245 in [9]; 0.204 in experiment [10]; 1.34 in experiment [11]; 2.74 in [15]; -0.11 in [17]. For the same compound, the composite z-score in [18] is 0.0732; in experiment [19], 1.1; in [20], -0.119. Further, the z-score is 1.54 (inactive) in experiment [8]; 0.601 (inactive) in experiment [12]; 0.764 (inactive) in experiment [13]; 0.722 (inactive) in experiment [14]; -0.828 (inactive) in [16].
On to `CC(C)N1CC=CC23O[C@@H]4C=CCOC(=O)[C@@H]4[C@H]2C(=O)N(CCCCCCO)[C@@H]3C1=O` (stereo not given in full), for which the composite z-score in [1] is -0.895; in experiment [2], -0.775; in [3] it was -0.237; in [4], 1.07; in experiment [5], -0.697; in experiment [6], -0.126. For the same compound, the composite z-score in experiment [7] is 1.47; in [9], -0.588; in experiment [10], -0.949; in experiment [11] it was 0.0483; in experiment [15], 3.29; in experiment [17] it was -0.315. Also, the composite z-score in [18] is -0.627; in [19] it was -0.478; in experiment [20] it was -0.2. Also, the z-score in experiment [8] was 0.213 (inactive); in experiment [12] it was -0.976 (inactive); in experiment [13], -0.174 (inactive); in [14], -1.41 (inactive); in [16], 0.76 (inactive).
With `COCCCNC(=O)[C@]1(Cc2ccccc2CN=[N+]=[N-])N=C(c2ccc(OCCCO)cc2)O[C@@H]1c1ccccc1CN=[N+]=[N-]`, the composite z-score was 0.726 in [1]; 0.686 in experiment [2]; 0.256 in experiment [3]; 1.03 in experiment [4]; 1.25 in [5]; 1.84 in experiment [6]. Also, the composite z-score came to 1.15 in [7]; 1.23 in experiment [9]; 0.537 in experiment [10]; 1.51 in [11]; 3.17 in experiment [15]; 0.419 in experiment [17]. Moreover, the values for the composite z-score in [18], in experiment [19] and in experiment [20] were 0.342, 0.697 and 0.332, respectively. Besides, the z-score in experiment [8] was -1.35 (inactive); in experiment [12] it was -0.353 (inactive); in experiment [13], 1.34 (inactive); in experiment [14] it was 31.6 (active); in [16], 0.378 (inactive).
In the case of `O=C1C[C@@](C(=O)O)(c2ccc([N+](=O)[O-])cc2)[C@@H](c2ccc(CO)cc2)N1CC12CC3CC(CC(C3)C1)C2`, the composite z-score in experiment [1] is 0.524; in experiment [2], 0.603; in experiment [3] it was -0.009; in [4], 0.527; in [5] it was 1.13; in experiment [6], 1.38. Besides, the composite z-score in [7] is 1.12; in experiment [9], 0.49; in experiment [10], -0.196; in experiment [11], 1.54; in [15] it was 2.3; in [17], 0.0446. Also, the composite z-score came out at 0.257 in experiment [18], 0.857 in experiment [19] and 0.06 in experiment [20]. The z-score in [8] was -2.54 (inactive); in experiment [12], 0.629 (inactive); in experiment [13], -2.98 (inactive); in experiment [14], 0.117 (inactive); in [16], 0.91 (inactive).
